Inconclusive results are not listed. Activity calls are given as the source filed them. Unless noted, the call rests on the fitted dose curve; in most records, active means well fitted curve in the direction sought with a large enough effect; inconclusive means small, poorly fitted or top-dose-only effect, or another doubt; inactive means no such curve, though single readings can be large; an effect the other way counts as inactive or inconclusive.
Legend:
[1] = target: Arylsulfatase A (Homo sapiens) (UniProt P15289); experiment: qHTS screen for enhancers of Arylsulfatase A (ASA1): LOPAC Validation Assay (AID 720538); further: potency means the concentration at half of the fitted maximal effect
Chain of Arylsulfatase A (Homo sapiens) (P15289 whole entry, looked up): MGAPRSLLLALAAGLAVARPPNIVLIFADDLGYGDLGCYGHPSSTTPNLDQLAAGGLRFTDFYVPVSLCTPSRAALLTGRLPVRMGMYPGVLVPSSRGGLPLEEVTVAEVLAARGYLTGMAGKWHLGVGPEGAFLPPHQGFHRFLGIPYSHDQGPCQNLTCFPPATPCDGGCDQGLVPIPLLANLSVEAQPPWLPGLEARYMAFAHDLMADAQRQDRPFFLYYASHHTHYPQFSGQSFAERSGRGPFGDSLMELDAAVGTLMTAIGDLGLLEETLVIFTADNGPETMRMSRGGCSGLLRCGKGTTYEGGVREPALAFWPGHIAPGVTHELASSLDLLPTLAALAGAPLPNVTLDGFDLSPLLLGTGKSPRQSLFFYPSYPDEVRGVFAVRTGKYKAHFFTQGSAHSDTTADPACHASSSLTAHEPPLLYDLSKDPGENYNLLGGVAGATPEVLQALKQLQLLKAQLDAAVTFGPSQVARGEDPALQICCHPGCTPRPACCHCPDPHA
Outline: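 Enhancer assay in patient-derived MLD fibroblasts carrying ASA-I179S: 48 h compound exposure at 37 C, then 14 h room-temperature pNCS turnover (0.5 mM final) in lysis buffer. Read by fluorescence at 525/598 nm after NaOH stop.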

[2] = qHTS for compounds that reverse cellular toxicity of Amyloid beta (A-beta) peptide in yeast: LOPAC Validation Assay (AID 720559);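 further: plate controls were DMSO for no effect and equimolar ferric chloride plus clioquinol rescue for full effect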
Outline: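 Rescue of A-beta toxicity was scored as yeast growth by 600 nm absorbance after 48 hr at 30 C with compound. Normalization used DMSO (negative) and equimolar ferric chloride plus clioquinol (positive).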

[3] = qHTS for Activators of Parkin Expression: LOPAC Validation Assay (NLuc Reporter) (AID 720572)
Outline: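 Compound effects on Parkin promoter activity were measured as NanoLuc luminescence after 24 h at 37 C. The neuronal reporter line also carried FLuc, which was read first. LOPAC compounds were tested at 7 concentrations, with normalization to DMSO (0%) and positive control (100%).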

[4] = qHTS for Activators of Parkin Expression: LOPAC Validation Assay (FLuc Reporter) (AID 720573)
Outline: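 FLuc signal from Parkin-promoter coincidence reporter neuronal cells, normalized to DMSO and positive control (100%). Cells (1,500/well) pre-incubated 24 h, then exposed to LOPAC compounds in 7-point dose response for 24 h at 37 C, 5% CO2.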

[5] = target: Peroxisome proliferator-activated receptor alpha (Homo sapiens) (UniProt Q07869); experiment: qHTS assay for small molecule agonists of the peroxisome proliferator-activated receptor alpha (PPARalpha) signaling pathway (AID 651778); settings: PathHunter PPARalpha complementation, chemiluminescence, 6 h; max response: active compounds read high; further: % of control where 0% means no effect
Chain of Peroxisome proliferator-activated receptor alpha (Homo sapiens) (Q07869 whole entry, looked up): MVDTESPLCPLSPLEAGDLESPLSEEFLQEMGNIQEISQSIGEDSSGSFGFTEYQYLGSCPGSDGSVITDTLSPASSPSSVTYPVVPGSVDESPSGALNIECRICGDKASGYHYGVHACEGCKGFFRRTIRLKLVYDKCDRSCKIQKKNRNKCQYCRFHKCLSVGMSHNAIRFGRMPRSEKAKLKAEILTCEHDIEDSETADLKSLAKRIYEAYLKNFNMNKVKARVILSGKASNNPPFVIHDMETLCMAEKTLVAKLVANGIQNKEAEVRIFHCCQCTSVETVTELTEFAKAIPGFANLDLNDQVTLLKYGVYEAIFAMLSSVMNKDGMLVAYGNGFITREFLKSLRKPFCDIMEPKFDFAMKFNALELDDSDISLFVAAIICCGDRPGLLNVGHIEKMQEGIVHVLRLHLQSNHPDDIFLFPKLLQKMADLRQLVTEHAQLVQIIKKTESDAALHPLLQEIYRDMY
Outline: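 Chemiluminescence from complemented enzyme reported PPARalpha activation in cells after 6 hr of compound treatment at 37 C. The detection reagent was incubated for 60 min at room temperature, and compounds were scored as agonists.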

[6] = qHTS assay for small molecule agonists of the antioxidant response element (ARE) signaling pathway measured by Nrf2-dependant transcriptional activity (AID 720636; active means well fitted curve in the direction sought with a large enough effect in the repeat runs; an effect the other way counts as inactive or inconclusive;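 further: HepG2 cells with an ARE-driven luciferase reporter; % of control where 0% means no effect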)
Outline: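 HepG2 ARE-luc reporter line, 1% dialyzed FBS; 6 hr attachment at 37 C, compound pinned in, 16 hr at 37 C/5% CO2; ONE-Glo, 30 min RT, luminescence read.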

[7] = qHTS assay for small molecule agonists of the antioxidant response element (ARE) signaling pathway measured by Nrf2-dependant transcriptional activity - cell viability counter screen (AID 720653; active means well fitted curve in the direction sought with a large enough effect in the repeat runs; an effect the other way counts as inactive or inconclusive; further: on the % scale 0 is the no-effect control and ±100 the full control effect); settings: ARE-bla HepG2 viability, CellTiter-Glo ATP luminescence, 16 h; active compounds read low
Outline: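 Cytotoxicity counter screen: intracellular ATP quantified by CellTiter-Glo luminescence in the same ARE-bla HepG2 plates, after 16 h compound exposure and a 2 h beta-lactamase substrate step.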

[8] = target: Tumor susceptibility gene 101 protein (Homo sapiens) (UniProt Q99816); experiment: qHTS Assay for Iinhibitors of HIV-1 Budding by Blocking the Interaction of PTAP/TSG101: Hit Validation (AID 651600); further: on the % scale 0 is the no-effect control and ±100 the full control effect; nearly all actives have a fitted effect of over 70% in size
Chain of Tumor susceptibility gene 101 protein (Homo sapiens) (Q99816 whole entry, looked up, the tested form may be a part): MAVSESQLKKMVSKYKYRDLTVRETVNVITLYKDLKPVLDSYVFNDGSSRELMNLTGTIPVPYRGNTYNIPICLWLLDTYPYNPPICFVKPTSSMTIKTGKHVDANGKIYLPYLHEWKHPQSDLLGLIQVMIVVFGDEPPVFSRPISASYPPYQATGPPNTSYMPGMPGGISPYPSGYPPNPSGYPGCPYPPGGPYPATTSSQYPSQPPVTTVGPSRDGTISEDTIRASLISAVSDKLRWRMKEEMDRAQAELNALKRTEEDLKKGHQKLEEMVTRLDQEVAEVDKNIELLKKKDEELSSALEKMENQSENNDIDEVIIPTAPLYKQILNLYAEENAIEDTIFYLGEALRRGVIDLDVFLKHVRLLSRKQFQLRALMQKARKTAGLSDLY
Outline: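 FITC-PTAP peptide (50 nM final) binding to Tsg101 binding domain (10 uM final) was measured by polarization after 20 min at r.t. with compounds, in 10 mM HEPES pH 7.5 buffer with 0.15 M NaCl and 0.01% Tween 20.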

[9] = qHTS assay for small molecule agonists of the antioxidant response element (ARE) signaling pathway (AID 651741; active means well fitted activation curve with a large enough effect in the signal ratio; the % refers to the signal ratio; further: % of control where 0% means no effect)
Outline: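 Agonist activity is measured as ARE-driven beta-lactamase expression in a stable HepG2 reporter line, using 16 h compound treatment at 37 C and a FRET substrate fluorescence readout after 2 h.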

[10] = qHTS assay for small molecule activators of the nuclear factor-kappa B (NF-kB) signaling pathway (AID 651749; active means well fitted activation curve with a large enough effect in the signal ratio; the % refers to the signal ratio; further: series mostly up to about 77 µM; % of control where 0% means no effect); settings: NF-kB-bla ME-180 cells, beta-lactamase FRET ratio, 16 h; active compounds read high
Outline: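 FRET-based beta-lactamase detection in ME-180 cells reports NF-kB response-element-driven transcription following overnight (16 hr) compound treatment.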

[11] = qHTS assay for small molecule disruptors of the mitochondrial membrane potential - 1 hr assay (AID 651754; calls by dose curve; further: on the % scale 0 is the no-effect control and ±100 the full control effect; nearly all actives have a fitted effect of over 35% in size)
Outline: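 Read-out: dye fluorescence at 490 nm ex/535 nm em (monomers) and 540 nm ex/590 nm em (aggregates) in HepG2 cells. Compound exposure 1 hr at 37C, followed by 30 min dye loading.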

[12] = qHTS assay for small molecule disruptors of the mitochondrial membrane potential - 5 hr assay (AID 651755; calls by dose curve; further: on the % scale 0 is the no-effect control and ±100 the full control effect; nearly all actives have a fitted effect of over 40% in size)
Outline: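 Membrane-potential dye readout: red aggregate (540 ex/590 em) versus green monomer (490 ex/535 em) fluorescence after 30 min dye loading, following 5 hr compound exposure at 37C of overnight-plated HepG2 cells.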

[13] = target: Tumor necrosis factor (Homo sapiens) (UniProt P01375); experiment: qHTS assay to identify small molecules that stimulate Tumor Necrosis Factor-alpha (TNF-alpha) secretion (AID 651757; active means well fitted curve in the direction sought with a large enough effect in the signal ratio; the % refers to the signal ratio; further: 0% is about no effect)
Chain of Tumor necrosis factor (Homo sapiens) (P01375 whole entry, looked up): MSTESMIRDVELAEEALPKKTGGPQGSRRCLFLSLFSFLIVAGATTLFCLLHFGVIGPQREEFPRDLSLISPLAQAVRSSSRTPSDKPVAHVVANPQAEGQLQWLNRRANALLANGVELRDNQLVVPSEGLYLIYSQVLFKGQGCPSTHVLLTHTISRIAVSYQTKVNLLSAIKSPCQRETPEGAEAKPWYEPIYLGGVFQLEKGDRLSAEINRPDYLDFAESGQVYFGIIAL
Outline: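 THP-1 cells, 3000/well; compound 17 hrs, 37 C; add cryptate/XL665 anti-TNF-alpha antibody pair; 3 hr RT; TR-FRET (HTRF) read of secreted TNF-alpha. Quantitative HTS format.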

[14] = qHTS assay for environmental chemicals that activate the Aryl hydrocarbon Receptor (AhR) signaling pathway (AID 651777); settings: 1A2-DRE human hepatoma cells, luciferase, 24 h; active compounds read high; further: % of control where 0% means no effect; nearly all actives have a fitted effect of over 15% in size
Outline: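 Luminescence read-out: One-Glo added for 30 min at RT after 24 hr compound treatment (37 C, 5% CO2) of human hepatoma cells expressing a DRE/CYP1A2 promoter–luciferase reporter; increased signal indicates AhR activation.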

[15] = target: Nuclear receptor ROR-gamma (Homo sapiens) (UniProt P51449); experiment: qHTS assay for small molecule antagonists of the retinoid-related orphan receptor gamma (ROR-gamma) signaling pathway (AID 651802);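 further: CHO cells with doxycycline-induced ROR-gamma expression; luciferase reporter luminescence driven by ROR response element; series mostly up to about 92 µM; on the % scale 0 is the no-effect control and ±100 the full control effect; nearly all actives have a fitted effect of over 60% in size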
Chain of Nuclear receptor ROR-gamma (Homo sapiens) (P51449 whole entry, looked up): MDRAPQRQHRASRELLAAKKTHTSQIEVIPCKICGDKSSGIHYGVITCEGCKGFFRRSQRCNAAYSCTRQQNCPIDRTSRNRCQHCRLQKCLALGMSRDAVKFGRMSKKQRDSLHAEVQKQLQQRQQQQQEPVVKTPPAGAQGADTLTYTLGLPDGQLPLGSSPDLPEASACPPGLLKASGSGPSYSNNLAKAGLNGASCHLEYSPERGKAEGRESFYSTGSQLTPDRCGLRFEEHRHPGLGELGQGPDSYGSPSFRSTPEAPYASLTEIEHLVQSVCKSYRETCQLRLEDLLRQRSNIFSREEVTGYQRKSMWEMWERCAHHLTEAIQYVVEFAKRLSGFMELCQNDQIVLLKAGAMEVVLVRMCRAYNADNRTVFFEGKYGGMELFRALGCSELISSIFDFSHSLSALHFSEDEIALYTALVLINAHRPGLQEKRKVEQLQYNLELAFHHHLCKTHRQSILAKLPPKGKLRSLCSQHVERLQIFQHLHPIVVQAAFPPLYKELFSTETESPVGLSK
Outline: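 Luciferase read-out: ONE-Glo luminescence after 30 min at room temperature, following 16hr doxycycline induction at 37C, 5% CO2 of CHO cells with TET-inducible ROR and RORE-LUC reporter; decreased luminescence = reduced reporter activity.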

[16] = qHTS assay for small molecule antagonists of the retinoid-related orphan receptor gamma (ROR-gamma) signaling pathway - cell viability counter screen (AID 720652; active means well fitted curve in the direction sought with a large enough effect in the repeat runs; an effect the other way counts as inactive or inconclusive;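 further: CHO reporter cells with doxycycline-induced ROR-gamma expression; series mostly up to about 92 µM; compound exposure lasted 16 hr before ATP read; on the % scale 0 is the no-effect control and ±100 the full control effect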)
Outline: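 CHO RORE-LUC/TET-ROR line, 1,000 cells/well, 37 C 5% CO2 5 hr; cpd or DMSO + doxycycline induction, 16 hr. CellTiter-Glo, 30 min RT, luminescence = ATP content.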

CN[C@H](CC(=O)O)C(=O)O
inactive: Potency [1] | outcome [2] | Potency [3] | Potency [4]

OC[C@H]1NC[C@@H](O)[C@@H]1O
inactive: Potency [1] | outcome [2] | Potency [3] | Potency [4]

CC[C@@H]1Cc2cc(O)ccc2C2=C1c1ccc(O)cc1C[C@H]2CC
inactive: max response [5] -2.38% | Potency [1] | Potency [3] | Potency [4] | outcome [6] | max response [7] -25.6%

CN1CCCC1CCOC(C)(c1ccccc1)c1ccc(Cl)cc1 (configuration not stated)
inactive: outcome [8] | Potency [1] | outcome [2] | Potency [3] | Potency [4]

COc1cc(/C=C(\C#N)C(=O)c2ccc(O)c(O)c2)cc(I)c1O
inactive: outcome [2] | Potency [3] | Potency [4]
active: Potency [1] 21.3 µM

COCc1nc2c([nH]1)c(=O)n(C)c(=O)n2CC(C)C
inactive: Potency [1] | outcome [2] | Potency [3] | Potency [4]

NC(=O)c1ccccc1
inactive: Potency [9] | activation [10] 1.72% | outcome [11] | outcome [12] | outcome [13] | activation [14] 0.0429% | max response [5] 0.54% | outcome [15] | Potency [1] | outcome [2] | Potency [3] | Potency [4] | outcome [6] | outcome [16] | max response [7] -5%

Source: PubChem BioAssay (NCATS)
